According to the supplement of paper PMC6658780:
Where a name gives a salt, the structure may show the parent alone. ± gives the standard deviation of the averaged measurements.

What follows are molecules tested on Escherichia coli ATCC BAA-2469 (assay: percent growth inhibition of drug alone vs DMSO control; higher = more growth inhibition). Conditions: antibiotic (0.125x MIC): none (0.1% DMSO); 7 µM.
Method: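 Prestwick drugs tested at 20 uM and 7 uM with an antibiotic at 0.125x MIC (16 mg/L when MIC >128 mg/L) against E. coli ATCC BAA-2469 (NDM-1) in CAMHB, 384-well plates, duplicate runs. Percent growth inhibition was computed from OD600 (24 h minus 0 h) relative to DMSO wells. Drug + DMSO-only wells are also given. […]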

Row | SMILES | percent growth inhibition of drug alone
1 | Nc1nnc(-c2cccc(Cl)c2Cl)c(N)n1 [Lamotrigine] | 2.35 ± 0.19%
2 | Oc1c(I)cc(Cl)c2cccnc12 [Clioquinol] | 11.8 ± 2.5%
3 | CCCCC(CC)CNC(=N)NC(=N)NCCCCCCNC(=N)NC(=N)NCC(CC)CCCC (stereo unspecified) [Alexidine dihydrochloride] | 102 ± 2%
4 | C#C[C@]1(OC(C)=O)CC[C@H]2[C@@H]3CCC4=C[C@@H](OC(C)=O)CC[C@@H]4[C@H]3CC[C@@]21C [Ethynodiol diacetate] | -1.57 ± 7.4%
5 | COc1ccc2c(c1)c(CC(=O)OCC(=O)O)c(C)n2C(=O)c1ccc(Cl)cc1 [Acemetacin] | 2.19 ± 1%
6 | CCN(CC)CCNC(=O)c1cc(Br)c(N)cc1OC [Bromopride] | -0.123 ± 0.93%
7 | CC1=C(/C=C/C(C)=C/C=C/C(C)=C\C(=O)O)C(C)(C)CCC1 [Isotretinoin] | 1.08 ± 2.4%
8 | Cc1cc(/C=C/c2ccc3cc(N(C)C)ccc3[n+]2C)c(C)n1-c1ccccc1 [Pyrvinium pamoate] | 11.8 ± 12%
9 | Nc1c2ccccc2nc2ccccc12 [Aminacrine] | 1.8 ± 0.95%
10 | CCC[C@@H]1C[C@@H](C(=O)N[C@@H]([C@H]2O[C@H](SC)[C@H](O)[C@@H](O)[C@H]2O)[C@H](C)Cl)N(C)C1 [Clindamycin hydrochloride] | 12.8 ± 13%
11 | O=C1c2c(O)ccc(O)c2C(=O)c2c(NCCNCCO)ccc(NCCNCCO)c21 [Mitoxantrone dihydrochloride] | 7.78 ± 5.1%
12 | Nc1ccn([C@@H]2O[C@H](CO)[C@@H](O)C2(F)F)c(=O)n1 [Gemcitabine] | 15.3 ± 12%
13 | Cn1c(=O)c2c(ncn2C)n(C)c1=O [Caffeine] | 1.12 ± 0.78%
14 | Oc1c(Cl)cc(Cl)c(Cl)c1Cc1c(O)c(Cl)cc(Cl)c1Cl [Hexachlorophene] | 9.96 ± 8.8%
15 | CS(=O)(=O)c1ccc([C@@H](O)[C@@H](CF)NC(=O)C(Cl)Cl)cc1 [Florfenicol] | 21.5 ± 9.2%
16 | CCOC(=O)c1ccc(OC(=O)CCCCCNC(=N)N)cc1 [Gabexate mesilate] | 3.5 ± 6.5%
17 | CC(=O)c1ccc2c(c1)N(CCCN1CCC(CCO)CC1)c1ccccc1S2 [Piperacetazine] | 0.548 ± 3.2%
18 | CC(=O)OC[C@H]1O[C@@H]([S-])[C@H](OC(C)=O)[C@@H](OC(C)=O)[C@@H]1OC(C)=O.CCP(CC)CC.[Au+] [Auranofin] | 5.6 ± 2.6%
19 | CS(=O)(=O)c1ccc([C@@H](O)[C@@H](CO)NC(=O)C(Cl)Cl)cc1 [Thiamphenicol] | 4.47 ± 3.6%
20 | CCCCNc1c(C(=O)OCC)c(C)nc2c1cnn2CC [Tracazolate hydrochloride] | 3.29 ± 0.5%
21 | CCOC(=O)c1ccc(N)cc1 [Benzocaine] | -0.533 ± 1.7%
22 | CO/N=C(\C(=O)N[C@@H]1C(=O)N2C(C(=O)O)=C(COC(N)=O)CS[C@H]12)c1ccco1 [Cefuroxime sodium salt] | -0.846 ± 2.2%

Same assay, conditions: antibiotic (0.125x MIC): none (0.1% DMSO); 20 µM

Row | SMILES | percent growth inhibition of drug alone
23 | Nc1nnc(-c2cccc(Cl)c2Cl)c(N)n1 [Lamotrigine] | 1.91 ± 1.2%
24 | CCCCC(CC)CNC(=N)NC(=N)NCCCCCCNC(=N)NC(=N)NCC(CC)CCCC (stereo unspecified) [Alexidine dihydrochloride] | 112 ± 12%
25 | C#C[C@]1(OC(C)=O)CC[C@H]2[C@@H]3CCC4=C[C@@H](OC(C)=O)CC[C@@H]4[C@H]3CC[C@@]21C [Ethynodiol diacetate] | -0.574 ± 3.8%
26 | COc1ccc2c(c1)c(CC(=O)OCC(=O)O)c(C)n2C(=O)c1ccc(Cl)cc1 [Acemetacin] | 1.2 ± 0.59%
27 | CCN(CC)CCNC(=O)c1cc(Br)c(N)cc1OC [Bromopride] | 1.57 ± 1.2%
28 | CN(C)c1ccc(O)c2c1C[C@H]1C[C@H]3[C@H](N(C)C)C(O)=C(C(N)=O)C(=O)[C@@]3(O)C(O)=C1C2=O [Minocycline hydrochloride] | 110 ± 14%
29 | CC1=C(/C=C/C(C)=C/C=C/C(C)=C\C(=O)O)C(C)(C)CCC1 [Isotretinoin] | 3.78 ± 1.7%
30 | Cc1cc(/C=C/c2ccc3cc(N(C)C)ccc3[n+]2C)c(C)n1-c1ccccc1 [Pyrvinium pamoate] | 13.6 ± 3.2%
31 | Nc1c2ccccc2nc2ccccc12 [Aminacrine] | 21 ± 13%
32 | CCC[C@@H]1C[C@@H](C(=O)N[C@@H]([C@H]2O[C@H](SC)[C@H](O)[C@@H](O)[C@H]2O)[C@H](C)Cl)N(C)C1 [Clindamycin hydrochloride] | 35.5 ± 16%
33 | Nc1ccn([C@@H]2O[C@H](CO)[C@@H](O)C2(F)F)c(=O)n1 [Gemcitabine] | 28.3 ± 14%
34 | Cn1c(=O)c2c(ncn2C)n(C)c1=O [Caffeine] | -1.35 ± 0.22%
35 | Nc1ncn(C2OC(CO)C(O)C2O)c(=O)n1 (stereo unspecified) [Azacytidine-5] | 111 ± 10%
36 | CCOC(=O)c1ccc(OC(=O)CCCCCNC(=N)N)cc1 [Gabexate mesilate] | 0.291 ± 0.37%
37 | CC(=O)c1ccc2c(c1)N(CCCN1CCC(CCO)CC1)c1ccccc1S2 [Piperacetazine] | 0.302 ± 2.2%
38 | CC(=O)OC[C@H]1O[C@@H]([S-])[C@H](OC(C)=O)[C@@H](OC(C)=O)[C@@H]1OC(C)=O.CCP(CC)CC.[Au+] [Auranofin] | 20.1 ± 20%
39 | CCCCNc1c(C(=O)OCC)c(C)nc2c1cnn2CC [Tracazolate hydrochloride] | -0.173 ± 5.2%
40 | CCOC(=O)c1ccc(N)cc1 [Benzocaine] | 1.27 ± 1.7%
41 | CO/N=C(\C(=O)N[C@@H]1C(=O)N2C(C(=O)O)=C(COC(N)=O)CS[C@H]12)c1ccco1 [Cefuroxime sodium salt] | -0.542 ± 0.39%
